Bioassay records from PubChem BioAssay.
GLP-1R inv ag: qHTS of GLP-1 Receptor Inverse Agonists (Inhibition Mode). Glucagon-like peptide 1 receptor (Homo sapiens), P43220. HEK293 GLP-1R CRE-luciferase, luminescence, 24 h; GLP-1R form is constitutively active. Potency, µM (top dose mostly 38.3 µM), actives largely listed as inhibitors. 410,000 tested, 1.6% active. AID 624417, 2012; further: nearly all actives have a fitted effect of over 55% in size
Target sequence (P43220 whole entry, looked up): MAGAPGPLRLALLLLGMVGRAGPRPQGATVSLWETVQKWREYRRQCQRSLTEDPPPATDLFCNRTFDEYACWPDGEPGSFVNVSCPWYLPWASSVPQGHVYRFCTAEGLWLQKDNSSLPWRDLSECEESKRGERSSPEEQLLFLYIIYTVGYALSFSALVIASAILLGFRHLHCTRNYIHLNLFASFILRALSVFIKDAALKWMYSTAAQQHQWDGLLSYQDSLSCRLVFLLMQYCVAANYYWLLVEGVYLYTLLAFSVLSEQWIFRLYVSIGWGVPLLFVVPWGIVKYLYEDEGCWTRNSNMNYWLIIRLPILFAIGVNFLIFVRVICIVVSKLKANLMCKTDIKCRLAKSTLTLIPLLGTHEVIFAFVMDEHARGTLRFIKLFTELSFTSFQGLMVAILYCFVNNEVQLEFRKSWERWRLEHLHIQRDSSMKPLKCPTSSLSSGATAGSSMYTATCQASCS
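Inverse agonists were sought by their lowering of basal cAMP reporter luciferase output in HEK293 cells stably carrying constitutively active human GLP-1R, after 24 h compound treatment.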
DRD3 antagonist: qHTS of D3 Dopamine Receptor Antagonist: qHTS; D(3) dopamine receptor (Homo sapiens), P35462; D3R cells, DiscoveRx beta-arrestin luminescence, antagonist mode; hits give low values; max response, negative = inhibition, %; 360,000 tested, 2.5% active; in the data active means max response below about -50%; inconclusive means no clear call, values can overlap the other calls
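Cells expressing the human receptor were seeded at 1500 cells/well, incubated overnight at 37 degrees C in 5% CO2, then exposed to library compounds with dopamine controls for 90 minutes at 37 degrees C before luminescent detection.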
GLP-1R agonist: qHTS of GLP-1 Receptor Agonists; AID 624172, 2012; 380,000 tested, 0.007% active; Potency, µM (series often up to 45.6 µM), usual class: activators; HEK293 GLP-1R CRE-luciferase, luminescence, 4-6 h; cells express a hypersensitive GLP-1R form
DRD3 agonist: qHTS of D3 Dopamine Receptor Agonist: qHTS. D(3) dopamine receptor (Homo sapiens), P35462. D3R DiscoveRx beta-arrestin cells, luminescence, 90 min. max activation, %. 410,000 tested, 0.58% active; in the data active means max activation above about 30%
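Agonist-mode cell screen: cells plated at 1500/well and incubated overnight at 37 °C, then exposed to library compounds for 90 min at 37 °C. Detection reagent was added for 30–60 min at room temperature, and luminescence was read.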
Each line names hits and unclear results; the compound was inactive in the other large screens; ! = not confirmed by another sample. Most compounds without a hit are left out; they make up all but 4.3% or so of the library. Unless noted, the call rests on the fitted dose curve; in most records, active means well fitted curve in the direction sought with a large enough effect; inconclusive means small, poorly fitted or top-dose-only effect, or another doubt; inactive means no such curve, though single readings can be large; an effect the other way counts as inactive or inconclusive.

COc1ccc(-c2noc(CCC(=O)N3CCN(c4cccc(OC)c4)CC3)n2)cc1	GLP-1R inv ag inconclusive, DRD3 agonist 44
CCC(NC(=O)Nc1cc(OC)ccc1OC)c1c(-n2cccc2)sc2c1CCN(CC)C2 (stereo not given)	none (no result: DRD3 antagonist, GLP-1R agonist)
O=C(CCCCn1c(=O)[nH]c2ccccc2c1=O)N1CCN(c2cccc(C(F)(F)F)c2)CC1	GLP-1R inv ag 10µM
COc1cccc(OCC(O)CN2CCN(c3ccccc3)CC2)c1 (stereo not given)	GLP-1R inv ag inconclusive, DRD3 antagonist inconclusive, DRD3 agonist 30.8
O=C(O)[C@H](O)[C@@H](O)[C@H](O)[C@H](O)CO	none (no result: GLP-1R inv ag, DRD3 antagonist)
CCOC(=O)c1ccccc1NC(=O)CCc1nc(-c2ccc(C)cc2)no1	none (no result: DRD3 antagonist, GLP-1R agonist)
Cc1oc(-c2ccccc2F)nc1CSCC(=O)N1CCN(c2ccccc2)CC1	GLP-1R inv ag inconclusive (no result: DRD3 antagonist, GLP-1R agonist)
CC(C)CCOc1ccc(Oc2nc(N(C)C)nc(N(C)C)n2)nn1	none (no result: DRD3 antagonist, GLP-1R agonist)
COc1ccccc1N1CCN(C(=O)c2ccc(COc3cccc4c3OC(C)(C)C4)cc2)CC1	GLP-1R inv ag 7.08µM
C=CCc1cc(Cl)ccc1OCCOCCN(C)C	GLP-1R inv ag 7.1µM
O=C(OC1CCN(c2ncc(C(F)(F)F)cc2Cl)CC1)c1ccc(Cl)cc1	none
CCCC(C(=O)Nc1cc(S(=O)(=O)N2CCOCC2)ccc1OC)c1ccccc1 (stereo not given)	none
Cc1ccc(-n2c(=O)c3sc4ccccc4c3n(C)c2=O)cc1F	none (no result: DRD3 antagonist)
O=C(Nc1cccc(C(F)(F)F)c1)c1cccnc1N1CCOCC1	none
Cn1c(=O)c2c(nc(CN3CCc4ccccc4C3)n2Cc2cccc(Cl)c2)n(C)c1=O	GLP-1R inv ag inconclusive
CC[C@@]1(C(=O)OC)N[C@H](CN(C)S(=O)(=O)c2ccccc2)[C@@H]2C(=O)N(C)C(=O)[C@@H]21	DRD3 agonist 34
COc1cccc(NS(=O)(=O)c2ccc3c(c2)NC(=O)C(C)S3)c1 (stereo not given)	none
COc1ccccc1/C=C/C(=O)Oc1cccc2cccnc12	GLP-1R inv ag 4.5µM
Cc1ccc(S(=O)(=O)n2nc(-c3ccccc3)nc2NCc2ccc(Cl)cc2)cc1	none (no result: DRD3 antagonist)
CC(Nc1nc(-c2ccncc2)nc2ccccc12)c1ccccc1 (stereo not given)	GLP-1R inv ag 7.1µM, GLP-1R agonist inconclusive
COc1cccc(OCc2ccc(Cn3nc(NC(=O)NCCc4ccc(OC)c(OC)c4)c4ccccc43)cc2)c1	DRD3 antagonist -108
COc1ccc(-c2nc(CN3CCN(c4ccccc4OC)CC3)c(C)o2)cc1	GLP-1R inv ag inconclusive, DRD3 antagonist -70.9
C[C@@H]1CCCCO[C@@H](CN(C)C(=O)Cc2ccccc2)[C@@H](C)CN([C@H](C)CO)C(=O)c2cc(NC(=O)C3CCCCC3)ccc2O1	none
S=C(Nc1ccc(Cl)c(Cl)c1)NC1CCN(Cc2ccccc2)CC1	GLP-1R inv ag 3.2µM, DRD3 antagonist -55
Cc1cccc(N(Cc2ccccc2)C(=O)CCl)c1	GLP-1R inv ag 10µM
COc1ccc(-c2nc(C)c(CCNC(=O)c3c(F)cccc3F)s2)cc1	none (no result: DRD3 antagonist)
CCOC(=O)c1ccc(Nc2nc(=O)c3cccnc3s2)cc1	DRD3 antagonist -69.7
CCCc1cc(C(=O)Nc2c(C)nn(Cc3c(Cl)cccc3Cl)c2C)no1	GLP-1R inv ag inconclusive (no result: DRD3 antagonist, GLP-1R agonist)
CC(=O)Nc1ccccc1OCCCN1CCC(C(O)(c2ccccc2)c2ccccc2)CC1	GLP-1R inv ag inconclusive, DRD3 antagonist -70
COc1cc(C(c2sc3nc(C)nn3c2O)N2CCC3(CC2)OCCO3)cc(OC)c1OC (stereo not given)	DRD3 antagonist -51
OCC1(CCc2ccccc2)CCN(Cc2cc(F)ccc2-n2cccn2)CC1	none
Cn1c(=O)c(C(=O)CCl)c(N)n(CC2CC2)c1=O	DRD3 agonist 35
O=C(O)c1cccc(NC(=S)NC(=O)c2cncc(Br)c2)c1	DRD3 antagonist -63
C=CCn1c(-c2ccccc2)c[nH]c1=S	GLP-1R inv ag inconclusive, DRD3 antagonist -68
O=C1CC[C@@H]2CC3(C[C@@H]4CCN1[C@H]24)Nc1cc(Cl)ccc1NC3=NC1CCCCC1 (stereo not given in full)	DRD3 antagonist -62.7
CCOc1ccccc1N(C)C(=O)Cn1nc(Cc2ccncc2)c2ccccc2c1=O	none (no result: DRD3 antagonist, GLP-1R agonist)
Nc1nc[nH]c(=O)c1N=Cc1ccccc1	none
COc1ccc([C@H]2C[C@@H](n3cc(-c4ccc(F)cc4)nn3)[C@H](O)CN2C(=O)c2cccs2)cc1	GLP-1R inv ag inconclusive
COc1ccc(N2CC(NC(=O)C3CCCCC3)CC2=O)cc1OC (stereo not given)	none (no result: DRD3 antagonist)
CCOc1ccccc1CNC(=O)C1CCN(S(=O)(=O)c2c(C)noc2/C=C/c2ccccc2F)CC1	none (no result: DRD3 antagonist, GLP-1R agonist)
CCc1ccc(OCC(=O)NC2CCCCC2)c(Br)c1	GLP-1R inv ag inconclusive
Cc1cccc2nc(-c3ccccn3)c(Nc3ccc(F)cc3)n12	GLP-1R inv ag inconclusive (no result: DRD3 antagonist, GLP-1R agonist)
Cc1c(Cl)ccc2sc(N3CCN(C(=O)C(C)C)CC3)nc12	GLP-1R inv ag inconclusive (no result: DRD3 antagonist, GLP-1R agonist)
Cc1cc(NC(=O)CCNS(=O)(=O)c2cc(Br)cnc2N)ccc1Br	DRD3 antagonist -51
NCCCNCCCCNC(=O)C(O)NC(=O)CCCCCCN=C(N)N (stereo not given)	none (no result: GLP-1R inv ag, DRD3 antagonist)
COc1ccc(Br)cc1CN1CCN(C(=O)c2ccco2)CC1	DRD3 antagonist -61
O=S1(=O)[C@H]2C[C@H](CO)O[C@@]2(CO)CN1Cc1ccc(-c2cccc(Cl)c2)cc1	none
CC(=O)Nc1ccc(OCCCN2CCC(C(O)(c3ccccc3)c3ccccc3)CC2)cc1	DRD3 antagonist -104
C=CCN(c1ccccc1)S(=O)(=O)c1ccc2c(c1)NC(=O)C(C)C(=O)N2 (stereo not given)	none
Cc1ccc(CN2CC[C@H]3C=CCc4cccc(c43)C2)cc1	GLP-1R inv ag inconclusive, DRD3 antagonist -123
CCN(c1cccc(C(F)(F)F)c1)S(=O)(=O)c1ccc2c(c1)CCN2C(C)=O	GLP-1R inv ag inconclusive, DRD3 antagonist -62
CCOC(=O)c1ccccc1Nc1cn(C(C)=O)c2ccccc12	none
CCOC(=O)c1cc(-c2ccccc2)n(CC(=O)NC2CCC(C)CC2)c1C (stereo not given)	none (no result: DRD3 antagonist, GLP-1R agonist)
Cc1c(NC(=O)CSc2nc3ccc(Cl)cc3[nH]2)c(=O)n(-c2ccccc2)n1C	none
COc1ccc2[nH]c3c(c2c1)CCN1C(=O)C(CC(=O)NCC24CC5CC(CC(C5)C2)C4)C[C@H](C(=O)N(C(C)C)C(C)C)[C@@]31C (stereo not given in full)	GLP-1R inv ag 10µM, DRD3 agonist 37.3
CN(CCNC(=O)c1cccc(N2CCCC2=O)c1)Cc1ccccc1	DRD3 antagonist -58.4
COc1ccc(N2CCN(C(=O)c3cc4cc5ccc(Cl)cc5nc4o3)CC2)cc1	none (no result: DRD3 antagonist)
CN(C)c1ccc(O)c2c1C[C@H]1C[C@H]3[C@H](N(C)C)C(=O)C(C(N)=O)=C(O)[C@@]3(O)C(=O)C1=C2O	DRD3 agonist 73! (no result: GLP-1R inv ag, DRD3 antagonist)
COc1cccc(/C=N/NC(=O)CNC(=O)COc2ccccc2)c1O	GLP-1R inv ag inconclusive
COc1ccc(CC(C)N2CCN(c3ccccc3OC)CC2)cc1OC (stereo not given)	DRD3 antagonist -93
COc1ccc(CN2CCC(N(CCc3ccccc3)Cc3ccccc3)CC2)c(OC)c1	GLP-1R inv ag 3.2µM, DRD3 antagonist -62
